Out of some 69,000 compounds screened, about 8,600 (12%) showed an effect of 50% or more. The entries come from a sample that favours strong results as a whole.

The experiment concerns Plasmodium berghei. The experiment can be described thus: Screen against P. berghei liver stage (PbLuc), transformed with Luciferase, at 10uM. The experiment is classed as functional, HepG2. The settings on record: tested at 10 uM.
`CCc1nnc(CNC(=O)CCCN2CCCCC2)s1`: the INHIBITION was 25.1%. In the case of `CN1CCCC(c2cccc(CCC(=O)NCc3ccccn3)n2)C1` (centres undefined), the INHIBITION was 3.91%.

Consider `CN(C)CCN1CCc2c(nnn2C)C1COCc1ccccc1` (centres undefined), for which the INHIBITION was found to be -4.98%. As to `COc1cccc(CC(=O)N2CCCC2c2nc(C)c(F)c(O)n2)c1` (centres undefined), the INHIBITION is given as 3.91%. For `Cc1cc2c(=O)n3c(nc2s1)CCN(Cc1cnc(C)n1C)CC3`, the INHIBITION is given as 23.2%. Next, `CCc1nc2ccccc2c(=O)n1CC1(O)CCN(C(=O)C2CC2)CC1`: 18.3%. Next, `Cc1nc(-c2cnn(C)c2)nc2c1CN(C(=O)c1cccnc1)CC2`: -4.99%.

Take `COc1ccc(C(C)N(C)Cc2c(C(C)(C)C)[nH]c3ncccc23)cc1` (centres undefined): the INHIBITION came to -19%. Next, `Cc1cc(C)cc(CN2CCN(Cc3cccc(CCN)c3)CC2=O)c1`: 67.7%; `Cc1nnc(CN(Cc2ccc3c(c2)OCO3)C2CCCCC2)o1`: -9.76%; `CCN(CC)C(=O)[C@@H]1C[C@@H](n2cc(-c3cccc(OC)c3)nn2)CN1`: 53.3%. Turning to `CC(NC(=O)CCOc1ccc(F)cc1)c1nnc2n1CCCCC2` (centres undefined), the INHIBITION came to 28.8%. Next, `COC(=O)c1ccc(OCCn2cnc(C#N)n2)cc1`: 7.18%; `c1ccc(CCN2CCCC2c2cccc(Nc3nccs3)n2)cc1` (centres undefined): 69.2%. Next, `CC(=O)NC1CCN(c2nc(N)nc3c2CCCC3)C1` (centres undefined): 46.6%; `CC(C)CCC(=O)NCCc1ccn(-c2ccccc2)n1`: 5.7%; `CN(C)C(=O)[C@@H]1C[C@@H]2[C@@H](CCN2Cc2nccs2)O1`: 44.5%. Turning to `c1cc(COc2ccc(CNC3CCc4ncnn4C3)cc2)ccn1` (centres undefined), the INHIBITION is -1.76%.

As to `Cc1cnn(CC2CCCCN2C(=O)CC(F)(F)F)c1` (centres undefined), the INHIBITION came to 9.14%. Next, `CC(C)(C)c1cnc(CN2CCC(CN3CCOCC3)CC2)o1`: 66.3%; `COc1cc(NCC(c2ccccn2)N(C)C)ncn1` (centres undefined): 53.6%.

In the case of `COc1ccc(N2CCN(Cc3nc(CSC)no3)CC2=O)cc1`, the INHIBITION was -42.9%.

Consider `CN(C)CCOCC1CN(Cc2ccc(F)cc2)Cc2nnn(C)c21` (centres undefined), for which the INHIBITION turned out to be 33.2%. As for `CN(Cc1ccc(F)cc1)C(=O)NCC1(N2CCOCC2)CCSC1` (centres undefined), the INHIBITION was found to be 36.8%. Next, `CCN(CCO)C[C@@H]1CN(c2nc(C)cc(C)n2)C[C@@H]1CO`: 54.6%; `Cn1nc(C2CCNCC2)c2c(C(=O)NC3CC3)cc(C3CC3)nc21`: 59.8%.

With `Cc1noc(C(C)N2CCN(CCN3CCCC3=O)CC2)n1` (centres undefined), the INHIBITION was determined as -29.1%. Next, `N#Cc1c[nH]nc1NCc1ccc2c(c1)OCO2`: -5.51%. Next, `Cc1n[nH]c(C)c1CCC(=O)N1CCc2c(nc[nH]c2=O)C1`: 10.7%.

As for `Cc1nccn1-c1ccc(N2CCC(NC(C)C(C)C)CC2)cc1` (centres undefined), the INHIBITION was 25.8%. Next, `c1ccc(CNCC2Cn3nnc(-c4ccncc4)c3CO2)nc1` (centres undefined): 64.5%. Next, `CCC(=O)N(CC)C(c1cccnc1)c1ccc2c(c1)CCO2` (centres undefined): 37.9%; `CC(NC(=O)CCn1c(=O)oc2ccccc21)c1ccccn1` (centres undefined): 8.65%; `O=C([C@@H]1C[C@@H]2CCN(c3cccc(F)c3)C[C@H]2O1)N1CCCC1`: 42.1%.

Turning to `Cc1c[nH]nc1C1CCN(S(=O)(=O)N(C)C)C1` (centres undefined), the INHIBITION worked out at -9.32%. Next, `CS(=O)(=O)N[C@@H]1CN(Cc2ccc3ncccc3c2)C[C@H]1O`: 23.9%; `CC(C)[C@H]1CN(C(=O)CO)C[C@@H]1N(C)C`: 14%. Next, `CCN(CC)C(=O)C1CCCN(c2ncnc3oc(C)nc23)C1` (centres undefined): 3.46%. Next, `COc1ccc(S(=O)(=O)NCC(N)c2ccccc2)c(C)c1` (centres undefined): 24.8%; `Cc1ccc(CN2Cc3ccccc3OC3(CCC(CO)CC3)C2)s1` (centres undefined): 67.9%; `O=S(=O)(C1CC1)N1CCO[C@H]2[C@@H](Oc3cccnc3)CC[C@@H]21`: 37.1%.

On to `O=c1[nH]c(-c2ccncc2)ncc1-c1ccnc(NC2CCCCC2)n1`, for which the INHIBITION amounted to 1.11%. For the molecule `Cc1nn(C)c(C)c1NC(=O)c1cccc(CN2CC[C@H](O)C2)c1`, the INHIBITION is 56.6%. Next, `CC(=O)Nc1cc(CCC2CCN(C(=O)c3ccccn3)CC2)ccn1`: 10.35%; `Cc1nn(-c2ccccc2)cc1C(=O)N1CCCN2CCCC2C1` (centres undefined): 51.3%; `Cc1nnc(C(NS(=O)(=O)c2cc(C#N)ccc2C)C(C)C)[nH]1` (centres undefined): 49.1%. As for `CC(C)N(C)C(=O)c1ccc(CNc2cncc(Cl)n2)cc1`, the INHIBITION is 32.9%.

Regarding `CC(C)NC(=O)CNC(C)c1c(F)cccc1Cl` (centres undefined), the INHIBITION was 31.2%. Take `c1ccc(-n2ccc(CN3CCCC(Cn4cncn4)C3)n2)cc1` (centres undefined): the INHIBITION is on record as 15.3%. Next, `CN1CCN(CC2CC2)C(=O)c2cnc(N3CCOCC3)nc21`: 26.3%; `Cc1nn(C)c(N(C)C)c1CNC1CCc2cc(F)ccc21` (centres undefined): 27.4%; `CS(=O)(=O)NCc1cn2c(n1)CN(Cc1ccoc1)CC2`: -4.02%. Next, `COCCN1CCN(Cc2csc(-c3cnn(C)c3)n2)CC1`: 7.75%. Turning to `O=C(C(c1ccccc1)S(=O)(=O)c1ccccn1)N1CCCCC1` (centres undefined), the INHIBITION amounted to 24.7%. Next, `CC(C)N1CCC[C@H]1C(=O)NCC1CCN(c2cnn(C)c(=O)c2)CC1`: 15.1%; `COc1ccccc1C(=O)N1C[C@@H]2CCCCN(CC(N)=O)[C@@H]2C1`: 9.05%; `Cc1oc(C(C)C)cc1C(=O)N1C[C@@H]2CC[C@H]1CN(C(=O)N(C)C)C2`: -14.3%.

As for `CCn1nc(C)c2nc(C(C)C)nc(N(C)Cc3ccco3)c21`, the INHIBITION is recorded as 11.8%.

Regarding `Cc1csc2c(=O)n3c(nc12)CCN(C(=O)c1cccnc1)CC3`, the INHIBITION is on record as 36.4%. Next, `CN(C)c1nc2c(c(N3CCCC4(CC3)CNC(=O)O4)n1)CCCC2` (centres undefined): -26.8%; `O=S(=O)(C1CC1)N1C[C@H]2CCC[C@@]2(COCc2ccccn2)C1`: 43.9%; `CSc1cc2c(cc1NC(=O)NCC1CCOC1)OCCO2` (centres undefined): 67.3%. Next, `CC(C)c1ccc(CC2(C)Cc3cc(CC(=O)O)ccc3O2)cc1` (centres undefined): 20.85%; `Cc1nonc1CN(C)Cc1cnn(-c2ccc(Cl)cc2)c1`: -8.58%.

These data come from ChEMBL document CHEMBL4513216, “Probing the Open Global Health Chemical Diversity Library for Multistage-Active Starting Points for Next-Generation Antimalarials” (ACS Infect Dis, 2020).
